In the library only some 28% were active in any assay of this set; here they are far more common.
CYP2C9 inhib: blocks human cytochrome P450 2C9. P11712. CYP2C9 Supersomes, luciferin-H conversion, luminescence. inhibition, % at 5 µM. actives 20% (n = 96,000);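 active = blocking of liver enzyme CYP2C9 beyond about 50% at 5 µM, limit read from the data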
PLK1 inh: blocks human PLK1 kinase activity. actives 0.53% (n = 97,000). P53350. inhibition, % at 10 µM. recombinant PLK1 kinase, TR-FRET peptide phosphorylation. AID 619;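 active = inhibition of 50% or more in the single-concentration screen; inactive = inhibition below 50%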
Plk1 PBD FP: blocks phosphopeptide binding to human Plk1 polo box domain; actives 0.13% (n = 97,000); inhibition, %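 (tested at about 20 µM)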; Plk1 PBD phosphopeptide binding, fluorescence polarization; in the data active = inhibition above about 34%, passing the limit was not always enough
CYP2C9 activ: activators of human CYP2C9 | recombinant CYP2C9, luciferin-H conversion, luminescence; stronger effect = higher value; factor 1 = untreated enzyme, 0 = blocked | activation factor at 5 µM | actives 1.4% (n = 96,000) | AID 1024;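 active = activation factor of 2 or more for CYP2C9 at a 5 µM dose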
CYP2C19 activ: cytochrome P450 2C19 (human) activation; P33261; recombinant CYP2C19, luciferin-H EGE luminescence; stronger effect = higher value; 0 = fully inhibited enzyme, 1 = untreated enzyme; activation factor at 5 µM; 96,000 tested, under 10 active; AID 1025;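 active = activation factor of at least 2 at 5 µM in the primary screen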
Target sequence (P33261 whole entry, looked up): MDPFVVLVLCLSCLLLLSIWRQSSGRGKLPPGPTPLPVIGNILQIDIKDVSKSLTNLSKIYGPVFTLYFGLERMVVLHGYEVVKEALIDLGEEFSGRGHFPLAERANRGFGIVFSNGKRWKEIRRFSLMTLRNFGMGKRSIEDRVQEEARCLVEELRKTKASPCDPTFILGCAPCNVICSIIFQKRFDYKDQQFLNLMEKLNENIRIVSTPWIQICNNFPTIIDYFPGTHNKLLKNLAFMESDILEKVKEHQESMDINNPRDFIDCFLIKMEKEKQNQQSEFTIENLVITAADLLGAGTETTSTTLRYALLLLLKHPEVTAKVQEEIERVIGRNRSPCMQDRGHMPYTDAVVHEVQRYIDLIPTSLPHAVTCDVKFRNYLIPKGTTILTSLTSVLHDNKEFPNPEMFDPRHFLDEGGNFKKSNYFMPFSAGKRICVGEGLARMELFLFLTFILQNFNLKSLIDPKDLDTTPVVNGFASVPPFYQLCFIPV
CYP2C19 inhib: blocks human cytochrome P450 2C19. P33261. inhibition, % at 5 µM. actives 21% (n = 96,000). AID 778. CYP2C19 Supersomes, luciferin-H EGE luminescence, 30 min;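 active = CYP2C19 inhibition above a set limit at 5 µM in the primary screen, cut at about 50% in these data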
Each line names hits and unclear results; the compound was inactive in the other large screens.

CCOc1ccc(N=C(NC#N)SC)cc1	CYP2C19 inhib 70.0
CCOC(=O)Oc1ccc2oc(C)c(C(=O)OCCOC)c2c1	none
CC(C)(C)NC(=O)COC(=O)c1ccc(S(=O)(=O)N2CCCCCC2)cc1	none
Cc1ccc(C(=O)N2CCN(c3ccc(NC(=O)c4cccnc4)cc3)CC2)cc1	CYP2C9 inhib 74
O=C(Nc1ccc(NC(=O)c2cccs2)cc1)c1ccc(Br)o1	none
O=C(c1ccccc1)c1ccccc1N/C=C/c1nnnn1-c1ccccc1	CYP2C19 inhib 73
CCCCCNC(=O)Cc1cc(=O)[nH]c(=O)[nH]1	none
Cc1ccc(C)c(CSc2nnc([C@@H](N)C(C)C)o2)c1	CYP2C19 inhib 99.8
Cc1[nH]c2ccc(-c3nnc(SCC(=O)c4ccccc4F)o3)cc2c1C	CYP2C9 inhib 77.7, CYP2C19 inhib 57.2
CCN(CC)CCNC(=O)C12CC3CC(C)(CC(C)(C3)C1)C2	none
O=C(c1ccc2nccnc2c1)N1CCN(Cc2ccc3c(c2)OCO3)CC1	none
Cc1ccccc1N(CC(=O)Nc1ccccc1C(=O)O)S(C)(=O)=O	CYP2C9 inhib 89
O=C(Nc1ccc(O)cc1)c1ccc(C(=O)c2ccccc2)o1	none
CCN1C(=O)c2c(C)nc3ccccc3c2C1=O	CYP2C19 inhib 58.3
CN1/C(=C\C(=O)CN2C(=O)NC3(CCCCCC3)C2=O)C(C)(C)c2ccccc21	CYP2C9 inhib 79, CYP2C19 inhib 88
O=C(CSc1ncn[nH]1)NCCOc1ccccc1	none
CC1=C(C(=O)NC2CCCCC2C)C2(CCC(C)CC2)OC1=O (stereo not given)	CYP2C19 inhib 91.2 (no result: PLK1 inh, Plk1 PBD FP)
CCC(C)NCCOCCOc1ccc(F)cc1 (stereo not given)	none
c1ccc(-n2nnnc2SCc2cn3cccnc3n2)cc1	none
COc1ccccc1Nc1nc(N)nc(CSc2nnc(C)s2)n1	none
CCC(C)C(=O)Nc1nc(C)c(-c2csc(Nc3ccccc3OC)n2)s1 (stereo not given)	CYP2C9 inhib 63.3
CCOc1ccc2nc(NC3=NCN(CC4CCCO4)CN3)nc(C)c2c1 (stereo not given)	none (no result: CYP2C9 inhib, CYP2C9 activ, CYP2C19 activ, CYP2C19 inhib)
Cc1ccc2occ(/C=N/O)c(=O)c2c1	none
O=C(Nc1ccc2c(c1)OCCO2)C1CCN(S(=O)(=O)c2cccs2)CC1	CYP2C9 inhib 58, CYP2C19 inhib 67
CCOCCCNC(=O)c1ccc(NC(C)=O)cc1	none
CC(C)NC(=O)c1ccc2c(c1)S(=O)(=O)c1ccccc1C2=O	none
COc1ccc(N(CC(O)CN2C(=O)NC(C)(C)C2=O)S(=O)(=O)c2ccc(C)cc2)cc1 (stereo not given)	CYP2C9 inhib 66, CYP2C19 inhib 61
Cc1ccc(S(=O)(=O)N2CCCC2c2nc3ccccc3s2)cc1 (stereo not given)	none
COc1ccc(C(=O)N2c3ccccc3C(=O)OC2c2ccc3c(c2)OCO3)cc1 (stereo not given)	CYP2C9 inhib 81, CYP2C19 inhib 83
O=S(=O)(Nc1ccc(C(F)(F)F)cc1)c1cnc[nH]1	CYP2C9 inhib 100, CYP2C19 inhib 99 (no result: PLK1 inh, Plk1 PBD FP)
CCn1cc(Br)c(C(=O)Nc2ccc(OC)cc2)n1	CYP2C19 inhib 74
Cc1ccc(SCC(=O)NCc2cccnc2)cc1	none
COC(=O)CN(c1ccccc1C)S(C)(=O)=O	none
CCCC1(C(=O)O)NC(c2ccc(OC)cc2O)C2C(=O)N(c3ccc(OC)cc3)C(=O)C21 (stereo not given)	none
CCCS(=O)(=O)N1CCCC(C(=O)NCCCN2CCN(c3ccc(F)cc3)CC2)C1 (stereo not given)	CYP2C9 activ 2.7
O=C(CSc1nc2c(c(=O)[nH]1)CCC2)Nc1cccc(Cl)c1	none
C#CCn1cc[n+](CC(=O)N(C)C)c1	none
Cc1cccc(N/C(=N\S(=O)(=O)c2ccccc2)C(F)(F)F)c1	CYP2C9 inhib 56.2
Cc1ccccc1OCC(O)Cn1c(=N)n(CCN2CCOCC2)c2ccccc21 (stereo not given)	CYP2C9 inhib 57
Cn1c(SCc2ccccc2)nnc1-c1ccc2c(c1)OCO2	CYP2C19 inhib 88
O=C(CNC(=O)c1ccc(Br)cc1)NCCc1nc2ccccc2[nH]1	CYP2C9 inhib 58
N#C/C(=C(\O)Cc1ccccc1)c1nc2ccccc2[nH]1	none
Fc1cccc(Cn2ccc(-c3ccc4c(c3)OCO4)n2)c1	CYP2C9 inhib 86, CYP2C19 inhib 95
COc1ccc(N2CCCn3c2nc2c3c(=O)n(Cc3ccc(F)cc3)c(=O)n2C)c(OC)c1	none (no result: PLK1 inh, Plk1 PBD FP)

Screening data: PubChem, several laboratories
